Test results from PubChem BioAssay (Tox21).
“And” between values parts separate entries of the source, which are not always exact repeats. Identical values can stand only once. Records with an inconclusive call do not appear. Entries that show only a call come without a potency. The source made the active and inactive calls. Calls come from the whole dose curve.

The molecules below were run against 5-hydroxytryptamine receptor 2A (Homo sapiens) (UniProt P28223) (assay: 5-hydroxytryptamine receptor 2A (HTR2A) small molecule antagonists, cell-based qHTS assay (AID 1963586; note: nearly all actives have a fitted effect of over 45% in size)). Details: HTR2A-CHO cells, DOI-induced calcium flux, fluorescence; series mostly up to 61.5 µM.
From the text: National Center for Advancing Translational Sciences [NCATS]
Division of Preclinical Innovation [DPI]
U.S. Environmental Protection Agency [EPA]
National Institutes of Environmental Health Sciences [NIEHS]
National Toxicology Program [NTP]
U.S. Food and Drug Administration [FDA]
The HTR2A receptor is a subtype of the 5-HT2 receptor that belongs to the serotonin receptor family and is a G protein-coupled receptor (GPCR). The HTR2A-CHO cell line stably expressing human 5-hydroxytryptamine receptor 2A (HTR2A) can be used for screening antagonists of interactions between 5-HT2 and its ligands. The HTR2A-CHO calcium flux assay is a homogeneous fluorescence-based assay for detecting the intracellular calcium level using FDSS kinetic plate reader system.
Tox21 Assay Protocol Summary:
HTR2A-CHO cells were dispensed at 2000 cells/3uL/well in 1536-well black-clear bottom plates using a Multidrop Dispenser. After the assay plates were incubated at a 37 C/5% CO2 incubator for 18 h, 3 uL of Dye Loading Buffer was transferred to the assay plate by a Flying Reagent Dispenser. The assay plates were incubated at 37 C for 1h. For antagonist mode, 23 nL of compounds dissolved in DMSO, positive controls or DMSO only was transferred to the assay plate by a pin tool. After 5 min incubation at room temperature, 1.5 uL of 4-Iodo-2,5-dimethoxy-alpha-methylbenzeneethanamine hydrochloride (DOI) at 4nM was added to each well. The fluorescence intensity in the plates was measured using FDSS 7000EX kinetic plate reader for 3 min at 1 sec intervals.
Potency is the fitted concentration of half-maximal effect.

5-hydroxytryptamine receptor 2A (Homo sapiens), sequence (P28223 whole entry, looked up): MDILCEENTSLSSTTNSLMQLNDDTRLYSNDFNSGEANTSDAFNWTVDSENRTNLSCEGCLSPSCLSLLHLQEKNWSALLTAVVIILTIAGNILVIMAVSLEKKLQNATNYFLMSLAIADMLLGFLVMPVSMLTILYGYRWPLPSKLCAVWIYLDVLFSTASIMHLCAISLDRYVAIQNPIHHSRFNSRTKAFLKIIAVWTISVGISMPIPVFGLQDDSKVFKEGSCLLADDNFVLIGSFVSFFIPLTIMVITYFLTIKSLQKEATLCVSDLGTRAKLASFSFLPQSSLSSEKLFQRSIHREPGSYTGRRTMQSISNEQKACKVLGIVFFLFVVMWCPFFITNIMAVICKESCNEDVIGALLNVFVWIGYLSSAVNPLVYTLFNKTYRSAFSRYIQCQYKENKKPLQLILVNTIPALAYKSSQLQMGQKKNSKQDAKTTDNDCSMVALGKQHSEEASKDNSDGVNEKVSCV

Row | SMILES | Potency
1 | Nc1ccc(S(=O)(=O)Nc2ccc(Cl)nn2)cc1 | inactive
2 | C1CCCNCCC1 | inactive
3 | CC(C)(CO)[C@@H](O)C(=O)NCCC(=O)O | inactive
4 | CCCOCCC | inactive
5 | c1ccc(CNCc2ccccc2)cc1 | 8.4 µM (active)
6 | COc1ccc(C#N)cc1 | inactive
7 | CC1=C(O)C(=O)OC1C (stereo not given) | inactive
8 | CC1CCCC(=O)C1=O (stereo not given) | inactive
9 | CCOCCOCC | inactive
10 | COC(=O)c1cc(S(N)(=O)=O)ccc1OC | inactive
11 | N[C@@H](Cc1c[nH]c2ccc(O)cc12)C(=O)O | 364 nM (active) and 6.5 µM (active)
12 | CCCCCC1CCC(=O)O1 (stereo not given) | inactive
13 | CC1CCC(C(C)(C)O)CC1 (stereo not given) | inactive
14 | C1=CCC2CC=CC2C1 (stereo not given) | inactive
15 | CCCCNc1ccccc1 | inactive
16 | CCN1CCCC(OC(=O)C(c2ccccc2)c2ccccc2)C1 (stereo not given) | 0.163 µM (active)
17 | c1ccc2c(c1)CCC2 | inactive
18 | CC1(C)C2=CCCC(C)(C)[C@]23CC[C@H]1C3 | inactive
19 | c1ccc2ncccc2c1 | inactive
20 | CC1CNCC(C)O1 (stereo not given) | inactive

Row | SMILES | Potency
21 | CCc1ccccc1O | inactive
22 | CCOC(=O)CN1CCCC1=O | inactive
23 | CC(C)CCO | inactive
24 | CN1CCOCC1 | inactive
25 | Nc1ccc(Oc2ccc(Cl)cc2)cc1 | inactive
26 | FC(F)(F)c1ccccc1-n1ccnc1 | inactive
27 | Nc1ccc(Cl)c(N)c1 | inactive
28 | CCC(C)(O)CCC=C(C)C (stereo not given) | inactive
29 | COc1ccc2cc1Oc1cc3c(cc1OC)CC[N+](C)(C)[C@H]3Cc1ccc(cc1)Oc1c(OC)c(OC)cc3c1[C@@H](C2)[N+](C)(C)CC3 | inactive
30 | CC(=O)/C=C/C1C(C)=CCC(C)C1(C)C (stereo not given) | inactive
31 | C[C@@H]1CCC[C@H](C)N1 | inactive
32 | CC(C)c1cccc(C(C)C)c1N | inactive
33 | CCCCOCCCC | inactive
34 | COc1ccc2nc(N)sc2c1 | inactive
35 | C1=Cc2ccccc2C1 | inactive
36 | N#CC1(c2ccc(F)cc2)CCC(=O)CC1 | inactive
37 | CCCCCCCCCCCCCCCCCC(=O)OCC(CC)CCCC (stereo not given) | inactive
38 | Cc1ncsc1CCO | inactive
39 | CC1CC(=O)CC(C)(C)C1 (stereo not given) | inactive
40 | COC(OC)C(C)c1ccccc1 (stereo not given) | inactive
